CYP2C9 inh: blockers of cytochrome P450 2C9 activity – biochemical, luminescence, ADME assay, primary screen; CYP2C9 Supersomes, luciferin-H conversion; P11712; AID 777, 2007; actives 20% (n = 96,000); inhibition, % at 5 µM;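 active = blocking of liver enzyme CYP2C9 beyond about 50% at 5 µM, limit read from the data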
Target sequence (P11712 whole entry, looked up): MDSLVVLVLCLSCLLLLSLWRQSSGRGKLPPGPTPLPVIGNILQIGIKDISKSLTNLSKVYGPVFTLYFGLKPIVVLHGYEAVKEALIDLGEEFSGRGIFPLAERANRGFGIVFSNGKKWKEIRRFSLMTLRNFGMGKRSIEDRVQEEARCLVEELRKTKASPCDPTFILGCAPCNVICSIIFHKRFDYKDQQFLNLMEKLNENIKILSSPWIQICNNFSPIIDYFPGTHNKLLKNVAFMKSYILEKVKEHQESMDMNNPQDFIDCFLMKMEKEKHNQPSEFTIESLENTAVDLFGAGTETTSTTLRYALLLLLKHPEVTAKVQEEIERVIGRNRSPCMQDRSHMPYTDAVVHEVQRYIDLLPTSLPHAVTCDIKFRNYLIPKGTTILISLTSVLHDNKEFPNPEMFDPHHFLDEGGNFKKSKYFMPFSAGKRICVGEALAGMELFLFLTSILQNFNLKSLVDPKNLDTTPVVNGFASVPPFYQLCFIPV
CYP2C19 activ: human CYP2C19 activators, primary screen, biochemical, luminescence; Cytochrome P450 2C19 (Homo sapiens), P33261; recombinant CYP2C19, luciferin-H EGE luminescence; stronger effect = higher value; 0 = fully inhibited enzyme, 1 = untreated enzyme; activation factor at 5 µM; 96,000 tested, under 10 active;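 active = activation factor of at least 2 at 5 µM in the primary screen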
CYP2C19 inhib: blockers of cytochrome P450 2C19 activity – biochemical, luminescence, ADME assay, primary screen; P33261; CYP2C19 Supersomes, luciferin-H EGE luminescence, 30 min; inhibition, % at 5 µM; actives 21% (n = 96,000); AID 778, 2007;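 active = CYP2C19 inhibition above a set limit at 5 µM in the primary screen, cut at about 50% in these data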
CYP2C9 activ: human CYP2C9 activators, primary screen, biochemical, luminescence; activation factor at 5 µM; actives 1.4% (n = 96,000); Cytochrome P450 2C9 (Homo sapiens), P11712; recombinant CYP2C9, luciferin-H conversion; stronger effect = higher value; factor 1 = untreated enzyme, 0 = blocked;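 active = activation factor of 2 or more for CYP2C9 at a 5 µM dose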
Of the large screens only hits and unclear results are named; the others gave an inactive call. In the library only some 31% were active in any assay of this set; here they are far more common.

COc1ccccc1CNC(=O)CCc1nc2ccccc2c(=O)[nH]1	none
O=C(c1ccco1)N1CCN(c2nnc(-c3ccccc3)c3ccccc23)CC1	CYP2C19 inhib 58.0
CCOC(=O)c1sc2ncn(C(CC)C(=O)OC)c(=O)c2c1C (stereo unspecified)	CYP2C9 inh 96, CYP2C19 inhib 70
CCN1C(=O)CC(N2CCOCC2)C1=O (stereo unspecified)	none
Cc1ccc(Cn2nnc3c(=O)n(Cc4ccccc4C)cnc32)cc1	none
O=C(CSc1nc(-c2ccc(F)cc2)cs1)N1CCc2ccccc21	none
Cc1cc(NC(=O)c2sccc2C)n(-c2cccc(Cl)c2)n1	CYP2C9 inh 52, CYP2C19 inhib 96
Cc1cc(C(=O)N2CCN(C(c3ccccc3)c3ccccc3)CC2)on1	CYP2C9 inh 77.3, CYP2C19 inhib 69.4
COc1ccccc1S(=O)(=O)Cc1ccc(C(=O)N2CCN(c3ccc(C)cc3)C(C)C2)o1 (stereo unspecified)	CYP2C9 inh 91, CYP2C19 inhib 55
COc1ccc(/C=N/NS(=O)(=O)c2ccc(C)cc2)cc1OC(=O)c1ccccc1	none
CS(=O)(=O)c1ccc2nc(NC(=O)C3COc4ccccc4O3)sc2c1 (stereo unspecified)	CYP2C9 inh 76
O=C(O)CSc1nnc(SCc2cccc3ccccc23)s1	none
CC1=CC(C)C2(CO)COC(c3ccccc3O)C1C2C (stereo unspecified)	CYP2C9 inh 64, CYP2C19 inhib 90
Cc1nc2ccc(NC(=O)c3cccc(S(=O)(=O)N4CC(C)OC(C)C4)c3)cc2s1 (stereo unspecified)	CYP2C9 inh 66, CYP2C19 inhib 71
O=C(CC(c1ccccc1)c1ccccc1)Nc1ccc2c(c1)OCCO2	CYP2C9 inh 52
CCOC(=O)Cn1nnnc1C(CC)N(Cc1cc2ccc(C)cc2[nH]c1=O)C1CCCC1 (stereo unspecified)	none
COC(=O)CSc1nnc(-c2ccoc2C)n1-c1ccc(OC)cc1	none
C#CCSC1=C(C#N)C(c2cccs2)C(C(=O)OCC)=C(C)N1 (stereo unspecified)	CYP2C9 inh 72, CYP2C19 inhib 64
COc1ccc(N(C)S(=O)(=O)c2cccc(C(=O)NC3=NCCS3)c2)cc1	CYP2C9 inh 64
Cn1c(C(=O)N2CCN(c3cccc(C(F)(F)F)c3)CC2)cc2sccc21	none
O=C(COC(=O)CCc1nc2ccccc2s1)Nc1cccc(S(=O)(=O)N2CCOCC2)c1	CYP2C9 activ 2.1
O=C(C(Cc1ccccc1)n1cccc1)N1CCCCCC1 (stereo unspecified)	CYP2C19 inhib 69
COc1cccc(Nc2nnc(SCn3nnc4ccccc4c3=O)s2)c1	none
COc1ccccc1C(=O)Oc1ccc(C(C)(C)C)cc1	none
COc1ccc(CSc2nnc(CNS(C)(=O)=O)o2)cc1	none
CC(NC(=O)Cc1cccs1)c1ccncc1 (stereo unspecified)	CYP2C9 inh 66, CYP2C19 inhib 64
Cn1c(=O)c2c(n(Cc3ccccc3)c1=O)NC(=O)C2CC(=O)O (stereo unspecified)	none
O=C(c1cc(-c2ccccn2)nc2c(Cl)cccc12)N1CCN(C(=O)C2CCCO2)CC1 (stereo unspecified)	none
N=c1c2c3c(sc2ncn1CCCO)CCCC3	none
COc1cc(CN2CCC(C(=O)N3CCN(c4ccccc4F)CC3)CC2)cc(OC)c1O	CYP2C9 inh 69.8
CC1SC(=NC(=O)c2ccco2)NC1=O (stereo unspecified)	none
Cc1cccc(N2CCN(C(=O)c3cccc(N4C(=O)C5CC=CC(C)C5C4=O)c3)CC2)c1C (stereo unspecified)	CYP2C9 inh 59
COc1ccc(S(=O)(=O)N(C)CC(=O)NCc2cccnc2)cc1	none
Cn1cnnc1SCc1ccc(-c2ccc(Br)cc2)o1	CYP2C9 inh 56, CYP2C19 inhib 93
Cc1noc(C)c1C(=O)NCCCN1CCCC1=O	none
CCOC(=O)C1CCN(C(=O)c2cccc(C(=O)N3CCC(C(=O)OCC)CC3)c2)CC1	none
Fc1ccc(CSc2nnc(-c3cccnc3)n2Cc2ccco2)cc1	none
Cc1cc(=O)n2nc(N3CCCC(C(=O)NCc4ccc5c(c4)OCO5)C3)sc2n1 (stereo unspecified)	none
CCOC(=O)c1cccc(NC(=O)c2cccs2)c1	CYP2C9 inh 63
COCCNC(=O)CN(c1ccc(OC)c(OC)c1)S(=O)(=O)c1ccc(C)cc1	none
COC(=O)CSc1nnc(C)n1-c1cccc(OC)c1	none
O=C(CSc1ccccn1)Nc1nc2ccc(Br)cc2s1	none
CCC1Oc2ccccc2N(CC(=O)NCCCN2CCCCC2CC)C1=O (stereo unspecified)	none
CCOC(=O)C(CO)(NC(C)=O)C(=O)OCC	none
O=C(Cn1nnc(-c2ccccc2F)n1)Nc1ccc2c(c1)OCO2	none
CC(=NCCc1ccccc1)C1=C(O)CCC1=O	none
O=C(Nc1ccc(Br)cc1F)c1sccc1-n1cccc1	none
CC/C(=N\NS(C)(=O)=O)c1ccccc1	none
CC1=C(C(=O)Nc2ccccc2F)C(c2ccsc2)C2=C(CC(c3ccccc3)CC2=O)N1 (stereo unspecified)	CYP2C19 inhib 79
NC(=O)c1cccc2c1C(=O)N(C1CCCCC1)C2	none
CCOc1ccc(CCn2c(-c3ccco3)nc3ccccc3c2=O)cc1OCC	CYP2C19 inhib 79
CCOc1ccc(C2C=C(c3ccc(C)cc3)Nc3ncnn32)cc1 (stereo unspecified)	none
O=C(COc1ccc(-n2cnnn2)cc1)NCCc1ccc(F)cc1	none
CCSc1nc(C2CC2)cc(-c2cccs2)c1C#N	CYP2C19 inhib 68.5
CCOc1cc(/C=N/NC(=O)c2cccc([N+](=O)[O-])c2)ccc1OS(=O)(=O)c1ccccc1	CYP2C9 inh 59.1, CYP2C19 inhib 57.2
Cn1c(Sc2ccc(C(F)(F)F)cc2[N+](=O)[O-])nnc1-c1ccccc1	CYP2C9 activ 2
CC(=O)c1c(C)[nH]c(C(=O)OCC(=O)NCCc2ccc(Cl)cc2)c1C	CYP2C9 inh 87, CYP2C19 inhib 87
Cn1c(=O)cc(OCCCC(=O)Nc2ccccn2)c2ccccc21	none
COc1ccc(C(=O)NCC2OCCc3ccccc32)c(O)c1 (stereo unspecified)	CYP2C9 inh 51, CYP2C19 inhib 90
CCOC(=O)C1Cn2c(nc3c(c2=O)C(C)(C)Cc2ccccc2-3)S1 (stereo unspecified)	CYP2C9 inh 88, CYP2C19 inhib 97
CCOC(=O)C(NCc1ccc2c(c1)OCO2)(NC(=O)CC)C(F)(F)F (stereo unspecified)	CYP2C9 inh 87.7, CYP2C19 inhib 97.0
O=C(Nc1c(F)cc(F)cc1Br)c1cc2nc(C(F)F)cc(C(F)F)n2n1	none
CCOc1ccccc1N1C(=O)CC(Sc2ncccc2C(=O)O)C1=O (stereo unspecified)	none
Cc1c(NS(=O)(=O)c2cccc(C(=O)NCc3ccc(Cl)cc3)c2)c(=O)n(-c2ccccc2)n1C	CYP2C19 inhib 51
O=C(NCc1cccnc1)c1ccc(COc2ccccc2Br)o1	CYP2C9 inh 61, CYP2C19 inhib 79

Screens: PubChem, Sanford-Burnham Center for Chemical Genomics
